Among all 370,000 compounds or so, about 4,700 (1.3%) were called active. This excerpt belongs to a sample that is enriched for actives. Unmarked numbers belong to inactive results.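 Rule for the calls: active = inhibition above the plate cutoff, the mean of all test compounds on that plate plus 3 SD (cut at about 35% in these data); inactive = the rest.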
assay: binders of r(CAG) RNA repeats, primary screen, biochemical, fluorescence (AID 651821); details: r(CAG) RNA repeat, TO-PRO-1 dye displacement fluorescence; at 3 µM; active compounds read high;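 note: 0% = DMSO alone and 100% = 100 µM mitoxantrone as full dye displacement; higher means more dye released from RNA so lower well fluorescence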

| SMILES | inhibition |
| --- | --- |
| Cc1oc2c(F)c(F)c(F)c(F)c2c1S(=O)(=O)Nc1cccc(C(F)(F)F)c1 | 53.7% (active) |
| COc1ccc(-c2cc3ccc(OCc4nn[nH]n4)cc3oc2=O)cc1 | 44.7% (active) |
| CCOC(=O)c1cnc(SCC(=O)Nc2cccc(OC)c2)nc1N | 1.08% |
| CN(Cc1ccccc1)S(=O)(=O)c1nnc(NC(=O)c2ccccc2F)s1 | 54.3% (active) |
| Cc1ccc(NC(=O)CSc2sc3c(O)cc(=O)[nH]c3c2C#N)cc1C | 40.4% (active) |
| CCOC(=O)[C@]12CCCC=C1N(Cc1ccc(OC)cc1)C(=O)[C@@H]2CC(=O)N1CCOCC1 | -1.51% |
| Oc1ccc(-c2[nH]ncc2-c2nc3ccccc3s2)c(O)c1 | 34.9% (active) |
| Cc1cc(NS(=O)(=O)c2ccc(NC(=O)CSc3nnc(SCc4ccc(F)cc4)s3)cc2)nc(C)n1 | 43.9% (active) |
| CC(C)(C)OC(=O)NCc1cc(F)ccc1/C=C/S(=O)(=O)NCCc1ccccc1 | -0.33% |
| COc1ccc([C@H]2OC(=O)C[C@H]2C(=O)N2CCN(c3ccccc3F)CC2)cc1OC | -0.41% |
| COc1cc(C2C(C(=O)c3ccco3)=C(O)C(=O)N2c2cc(C)on2)ccc1OCc1ccccc1 (centres undefined) | 10.3% |
| COCCNc1cc(NCCOC)c([N+](=O)[O-])cc1[N+](=O)[O-] | 1.02% |
| CCOc1cc(/C=C(/C#N)c2ccc(Cl)cc2)cc(Cl)c1OCC(=O)O | 16.7% |
| CC(C)OC(=O)c1ccc(COc2ccc3ccc(=O)oc3c2)o1 | -0.52% |
| Cc1nc(C(F)(F)F)ccc1C(=O)N1CCC1(C)C(=O)NS(=O)(=O)c1ccccc1 (centres undefined) | 4.76% |
| O=C(CN1C(=O)NC(Cc2c[nH]c3ccccc23)C1=O)Nc1ccccc1C(F)(F)F (centres undefined) | 2.5% |
| CC(C)c1ccc(N2CC(C(=O)Nc3nccs3)CC2=O)cc1 (centres undefined) | 0.86% |
| CC(=O)N(c1ccc2oc(=O)sc2c1)S(=O)(=O)c1ccc(C)cc1 | 42.4% (active) |
| Cc1ccc(NC(=O)c2cc(C)nn2-c2ccccc2)c(C)c1 | 2.01% |
| O=C(O)c1ccc(/C=C2\SC(=S)N(NC(=O)c3ccc(Br)cc3)C2=O)cc1 | 34.9% (active) |
| COc1ccc(NC(=O)CC2COc3ccccc3O2)c(OC)c1 (centres undefined) | -0.79% |
| CCc1ccc(NC(=O)CCNS(=O)(=O)c2cccs2)cc1 | -0.02% |
| CCN(CC(=O)Nc1cc(Cl)ccc1C)C(=O)Cn1c(=O)cnc2ccccc21 | -5.99% |
| CCS(=O)(=O)c1ccc(C(=O)NC)c(Cl)c1Cl | -0.44% |
| Cc1ccc(NC(=O)Nc2nnc(-c3ccncc3)s2)cc1 | 56.5% (active) |
| COC(=O)[C@]1(C#N)CC(=O)N(CC2CCCCC2)[C@@H]1c1ccccc1 | 0.85% |
| N#CC1(NC(=O)COC(=O)Cc2n[nH]c(=O)c3ccccc23)CCCCC1 | -1.83% |

| SMILES | inhibition |
| --- | --- |
| CC(=O)Nc1ccc(S(=O)(=O)Nc2ccc(-c3ccc4nnc(C)n4n3)cc2)cc1 | 6.21% |
| COc1ccc(C#CCNCc2ccc(OC)cc2OC)cc1 | 7.62% |
| Cc1ccc(Cn2c(SCC(=O)N/N=C/c3ccccc3OCC(=O)O)nc3ccccc32)cc1 | 50% (active) |
| COc1ccc(Cl)cc1C=CC=NNC(=O)c1ccncc1 | 1.27% |
| O=C(CCCOc1ccccc1)Nc1cccc(C(=O)O)c1 | 6.14% |
| CC[C@@H](CCC(=O)N(c1ccccc1)c1ccccc1)C1CC1 | 1.63% |
| C=CCn1c(N)cc(=O)nc1SCC(=O)Nc1cccc2ccccc12 | 3.99% |
| O=C(Nc1ccccc1)Nc1nnc(COc2ccccc2F)s1 | 56.5% (active) |
| CC(=O)C1(C(=O)Nc2nccs2)CC(c2ccccc2C(F)(F)F)=NO1 (centres undefined) | 2.46% |
| CCCc1cc(=O)[nH]c(SCC(=O)Nc2ccc(C(=O)Nc3ccccc3OC)cc2)n1 | 31.1% |
| Cc1cc(C)cc(OCC(=O)Nc2ccc(N3CCOCC3)cc2N2CCOCC2)c1 | -4.13% |
| CCC(C(=O)Nc1c(C)cccc1C)n1c(-c2cc(C)cs2)nc2ccccc21 (centres undefined) | 2.46% |
| OC(c1ccccc1)c1nc(-c2cnc3ccccc3c2)cs1 (centres undefined) | 16.2% |
| CCCCNC(=O)C[C@@H]1C[C@@]2(C(=O)OCC)CCC=C2N(Cc2cccc3ccccc23)C1=O | 1.85% |
| Cc1ccc(SC(CC(=O)c2ccc(C(C)(C)C)cc2)C(=O)O)cc1 (centres undefined) | 42.9% (active) |
| CC1(C)OC(=O)C2=C(CC(CCc3ccccc3)OC2c2ccc(Cl)cc2)O1 (centres undefined) | 3.44% |
| O=C(NNc1c2ccccc2nc2ccccc12)c1cc2ccccc2cc1O | 49.2% (active) |
| C[C@H]1CN([C@@H](C)CO)C(=O)CCCn2nncc2CO[C@@H]1CN(C)C(=O)Nc1ccc(N2CCN(C)CC2)cc1 | 4.52% |
| CC(c1ccc(N)cc1)c1cn(C)c2ccccc12 (centres undefined) | 7.15% |
| COc1cc(/C=C/C(=O)OCC(=O)Nc2cccc(Oc3ccccc3)c2)ccc1O | 15.1% |
| COc1ccccc1CCNC(=O)C1CCN(C(=O)/C=C/c2ccccc2)CC1 | -7.33% |
| Cc1cccc(NC(=O)c2cc3c(C)nn(-c4ccccc4)c3s2)c1 | 11.1% |
| Cc1ccc(S(=O)(=O)Nc2nc3ccccc3s2)cc1[N+](=O)[O-] | 45% (active) |
| Cc1cccc(C(=O)NC(=S)N2CCN(c3ccc([N+](=O)[O-])cc3)CC2)c1 | 1.75% |
| CC1=CC=CC2=N/C(=N\S(=O)(=O)c3ccc(F)cc3F)c3ccccc3CN12 | -1.16% |
| CS(=O)(=O)c1ccccc1C(=O)Nc1ccc2sccc2c1 | 2.53% |
| C=C(C)C#CC(Cc1ccccc1)N(CC1CC1)/C(N)=N/C(=O)OCc1ccccc1 (centres undefined) | 0.56% |

| SMILES | inhibition |
| --- | --- |
| CCOc1ccccc1NS(=O)(=O)c1c[nH]c(C(=O)OC)c1 | -0.7% |
| N#Cc1ccc(OCCCN2CCC(C(O)(c3ccccc3)c3ccccc3)CC2)c(F)c1 | -1.54% |
| O=C(Nc1ccc(F)cc1)N1CCCC(c2nc3c(nnn3Cc3ccccc3Cl)c(=O)[nH]2)C1 (centres undefined) | 0.69% |
| CCc1nnc(NS(=O)(=O)c2ccc(NC(=S)NC(=O)/C=C/c3cccs3)cc2)s1 | 83.9% (active) |
| COC(=O)[C@]12C[C@H](CC(=O)NCc3cccc4ccccc34)C(=O)N(CCc3ccc(OC)c(OC)c3)C1=C[C@H](C1CCCC1)O[C@@H]2C | 6.55% |
| COc1cccc(CN(C)CC(=O)Nc2sc3c(c2C#N)CCC3)c1 | -1.59% |
| CC(C)(C)OC(=O)NCCc1ccccc1/C=C/S(=O)(=O)NCc1ccc(F)cc1 | 3.67% |
| Nc1ccn([C@@H]2O[C@H](C(=O)N[C@H]3CCCCNC3=O)[C@@H](O)[C@H]2O)c(=O)n1 | -0.39% |
| Cc1ccc(Cn2cc(CN3[C@@H](CC(C)C)COc4ccc(Cl)cc4S3(=O)=O)nn2)cc1 | 2.98% |
| CC[C@@H]1Cc2cc(O)ccc2C2=C1c1ccc(O)cc1C[C@H]2CC | 6.76% |
| COc1ccc(-n2c(SCC(=O)Nc3ccc4cn[nH]c4c3)nnc2-c2cccnc2)cc1 | 5.12% |
| Cc1ccc(Cn2cc(COC(=O)N(C)Cc3ccccc3)nn2)cc1 | 0.63% |
| CC(=O)C1=C(O)C(=O)N(c2ccc(S(N)(=O)=O)cc2)C1c1ccccc1F (centres undefined) | 2.58% |
| CCOC(CNC(=O)C1CCN(S(=O)(=O)c2ccc3nc4c(c(C(=O)O)c3c2)CC(C)CC4)CC1)OCC (centres undefined) | 25.9% |
| O=C(COC(=O)/C=C/c1cccc(Cl)c1)NCc1cccs1 | -1.04% |
| NS(=O)(=O)c1ccc(NC(=O)COC(=O)C2(c3ccc(F)cc3)CCCC2)cc1 | 18.1% |
| CCC(C)n1[nH]c(=O)cc1N (centres undefined) | -0.11% |
| COCCCNC(=O)C[C@H]1C[C@@]2(C(=O)OC)C(=C[C@H](C(C)(C)C)O[C@@H]2C)N(Cc2ccc(Cl)cc2Cl)C1=O | 1.45% |
| O=c1oc2ccccc2cc1-c1csc(Nc2ccc(O)cc2)n1 | 38.9% (active) |
| C=CCN(C(=O)[C@@H](CCCC)[C@@H](O)c1ccc(Cl)cc1)c1ccccc1 | -0.19% |
| O=C(COC(=O)CSc1nnc(-c2ccc(Cl)cc2)o1)Nc1cc(Cl)cc(Cl)c1 | 3.94% |
| CCCCN(C(C)=O)c1ccc2c(c1)C1CC2CCN1Cc1ccccc1 (centres undefined) | -3.96% |
| C[C@@H]1ON(C)[C@H]2C[C@H]3c4cc(N5CCOCC5)ccc4CCN3C[C@@H]12 | 0.67% |
| COC(=O)c1ccc(NC(=O)c2ccccc2NS(=O)(=O)c2ccccc2)cc1 | 74.1% (active) |
| Cc1ccc2nc(N3C(=O)C(O)=C(C(=O)c4ccco4)C3c3cccc(O)c3)sc2c1 (centres undefined) | 72.6% (active) |
